Hit rate of the full screen: of about 360,000 compounds, about 690 (0.19%) were called active. The sample as a whole holds a higher share of actives than the screen did. Values without a mark were called inactive.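 How the source made its calls: active means fluorescence ratio to DMSO below 75%, the collection mean minus 3 SD; inconclusive means too few cells collected in the well; inactive means the rest.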

The assay deals with ATP-binding cassette sub-family B member 6 (Homo sapiens) (UniProt Q9NP58). Nature of the assay: blockers of ABCB6-driven porphyrin uptake – K562-ABCB6 cells, flow cytometry, MLPCN library, primary screen (AID 602162).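 Further: signal is porphyrin accumulated inside mitochondria; 100% equals median channel fluorescence of DMSO control wells; lower ratio means ABCB6 inhibition with less porphyrin fluorescence.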 The settings on record: K562-ABCB6 porphyrin accumulation, 1 h, at 10 µM, active compounds read low. (In general: A flow cytometer gives signals particle by particle.)
Sequence of ATP-binding cassette sub-family B member 6 (Homo sapiens) (Q9NP58 whole entry, looked up): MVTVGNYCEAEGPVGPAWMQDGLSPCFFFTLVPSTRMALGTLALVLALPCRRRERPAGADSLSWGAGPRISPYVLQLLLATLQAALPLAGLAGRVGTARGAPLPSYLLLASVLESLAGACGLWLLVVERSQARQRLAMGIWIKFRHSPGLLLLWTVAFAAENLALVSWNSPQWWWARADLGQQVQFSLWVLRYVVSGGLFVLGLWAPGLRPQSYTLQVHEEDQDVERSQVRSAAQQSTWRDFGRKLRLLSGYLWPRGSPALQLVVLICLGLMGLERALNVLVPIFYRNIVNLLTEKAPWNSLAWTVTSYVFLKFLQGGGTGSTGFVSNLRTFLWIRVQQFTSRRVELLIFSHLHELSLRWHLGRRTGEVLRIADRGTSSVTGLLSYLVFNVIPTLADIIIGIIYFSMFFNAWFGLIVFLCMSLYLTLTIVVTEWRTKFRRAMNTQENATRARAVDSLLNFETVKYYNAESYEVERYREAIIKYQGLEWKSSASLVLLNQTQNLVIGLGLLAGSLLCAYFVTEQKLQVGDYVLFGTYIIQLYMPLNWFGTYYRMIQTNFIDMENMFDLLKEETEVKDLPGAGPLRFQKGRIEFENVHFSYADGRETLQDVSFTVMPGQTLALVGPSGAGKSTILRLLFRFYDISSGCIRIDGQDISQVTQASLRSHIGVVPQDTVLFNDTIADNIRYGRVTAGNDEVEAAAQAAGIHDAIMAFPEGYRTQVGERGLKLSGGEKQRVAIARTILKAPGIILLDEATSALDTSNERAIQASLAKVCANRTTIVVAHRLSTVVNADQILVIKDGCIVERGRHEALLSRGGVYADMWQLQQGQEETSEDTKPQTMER
As to `COC(=O)c1ccc(C2NC(=O)NC(C)=C2C(=O)N(C)C)cc1` (configuration not stated), the fluorescence ratio to DMSO was 117%. Under `Cc1ccc(C(=O)Nc2ccccc2-c2ccccc2)cc1S(=O)(=O)Nc1ccccc1` stands 99%; under `CC(C)C[C@H](NC(=O)[C@@H]1O[C@H]1C(=O)O)C(=O)NCCCCN=C(N)N`, 94%; under `CC1(C(=O)NS(=O)(=O)c2ccc3ccccc3c2)CCN1C(=O)C1(c2ccc(Cl)cc2)CCC1` (configuration not stated), 102%. Take `CCOC(=O)C1=C(C)NC2=C(C(=O)CC(C)(C)C2)C1c1ccsc1` (configuration not stated): the fluorescence ratio to DMSO was 100%. As for `CCc1ccc(-c2cc(C(=O)NN3CCN(C)CC3)c3ccccc3n2)cc1`, the figure is 99%; as for `CCCCC(O)C1=C[N+](=O)CC=C1` (configuration not stated), 92%; as for `CCS(=O)(=O)N1CCC(N2CCN(c3ccccc3)CC2)CC1`, 70% (active).

For `O=C(CSc1nncs1)NC1CCCc2ccccc21` (configuration not stated), the fluorescence ratio to DMSO is 104%. Under `CC(=O)c1cccc(NC(=O)CN2C(=O)c3cccnc3Oc3ccc(Cl)cc32)c1` stands 114%; under `O=C(NCCS(=O)(=O)N1CCN(c2ccccc2)CC1)c1ccco1`, 98%. Under `O=C(CSc1nnc(SCc2ccc(Cl)cc2)s1)N/N=C/c1ccccc1Cl` stands 115%; under `COc1ccccc1C(=O)C(O)c1ccccc1OC` (configuration not stated), 73% (active); under `CC1(C(=O)Nc2ccc3c(c2)OCCO3)CCN1C(=O)Cc1cc(F)ccc1F` (configuration not stated), 100%. Under `Cc1cccc(C(=O)NCc2nnc(SC(C)C(=O)Nc3nnc(C)s3)n2C)c1` (configuration not stated) stands 101%; under `Cc1nccn1-c1ccc(NC(=O)[C@H]2O[C@@H](n3ccc(=O)[nH]c3=O)[C@H](O)[C@@H]2O)cc1`, 99%; under `COc1ccc(S(=O)(=O)N2CCOCC2)cc1NC(=O)CSc1ncnc2ccccc12`, 92%.

As to `COCCNc1cc(-c2ccccc2)nc2cc(-c3cccc(F)c3)nn12`, the fluorescence ratio to DMSO was 97%.

For `O=C(OCC(=O)N1CCCCC1)c1ccc(OC(F)(F)F)cc1`, the fluorescence ratio to DMSO was 95%. Under `COc1ccc(CCNS(=O)(=O)c2ccc(C(=O)NCc3ccco3)cc2)cc1OC` stands 100%; under `CC1(C)O[C@H]2CC(=O)OCC23[C@H]2CC[C@@]4(C)[C@H](c5ccoc5)OC(=O)[C@H]5O[C@]54[C@]2(C)C(=O)C[C@@H]13` (some centres not stated), 100%; under `O=S(=O)(c1ccc(F)cc1)n1ccc(-c2cnc(-c3ccccc3)s2)n1`, 91%. Under `C=CCn1c(SCC(=O)NC(=O)Cc2ccccc2)nc2ccccc2c1=O` stands 99%; under `Cc1ccc2nc3c(cc(C(=O)NCCc4ccccc4)c(=N)n3CC3CCCO3)c(=O)n2c1` (configuration not stated), 66% (active); under `COc1ccccc1N1CCN(C(=O)CCS(=O)(=O)c2ccc3c(c2)NC(=O)C(C)S3)CC1` (configuration not stated), 102%.

Turning to `COc1ccc(OC)c(C(=O)NC(CC(N)=O)c2ccc(N3CCC(N4CCCCC4)CC3)c([N+](=O)[O-])c2)c1` (configuration not stated), the fluorescence ratio to DMSO is 92%. As for `O=S(=O)(NCCS(=O)(=O)N1CCN(c2ccccc2)CC1)c1ccc(F)cc1`, the figure is 95%; as for `CCCn1c(N)c(C(=O)CSc2nnc(-c3cccnc3)n2-c2ccc(C)cc2C)c(=O)[nH]c1=O`, 101%. As for `C=C1CCN([C@H](C(=O)NCc2cc(OC)c(OC)c(OC)c2)C(C)C)S(=O)(=O)c2ccccc21`, the figure is 97%.

Regarding `Cc1cccc(N2CCN(C(=O)c3cnn4c(C(F)F)cc(-c5ccccc5)nc34)CC2)c1C`, the fluorescence ratio to DMSO was 97%.

For `Cc1ccccc1OCC(=O)Nc1nnc(S(=O)(=O)N2CCCC2)s1`, the fluorescence ratio to DMSO was 56% (active).

For the molecule `C=CCn1c(CNS(=O)(=O)c2ccc(Br)cc2)nnc1SC`, the fluorescence ratio to DMSO is 96%. Under `CCCCn1nc(C(=O)N2CCc3ccccc32)c2ccccc2c1=O` stands 102%; under `C[C@]12CCC(=O)C=C1C=CC1C2CC[C@@]2(C)C1CC[C@@]21CCC(=O)O1` (some centres not stated), 98%; under `CCC(C)NC(=O)CN(C1CCCCC1)S(C)(=O)=O` (configuration not stated), 98%. Under `O=C(NCc1ccco1)C(c1ccncc1)N(C(=O)Cn1nnc2ccccc21)c1ccccc1` (configuration not stated) stands 94%; under `COc1cccc(N(CC(=O)N2CCc3ccccc3C2)S(C)(=O)=O)c1`, 73% (active); under `O=C1C=C(c2cccc(Br)c2)C[C@@H](c2ccc(F)cc2)C1`, 101%. As for `CN(Cc1ccccc1)C(=O)CCC1CCN(C(=O)c2ccco2)CC1`, the figure is 90%.

In the case of `COC(=O)CNC(=O)c1cc(-c2ccncc2)nc2ccccc12`, the fluorescence ratio to DMSO is 70% (active). As to `CCOc1ccc2[nH]c3nc(SCC(=O)NC4CCCC4)nnc3c2c1`, the fluorescence ratio to DMSO was 96%. Consider `CC12CCCCC1=CC(=O)CC2` (configuration not stated), for which the fluorescence ratio to DMSO was 101%. With `O=C(Cc1ccc([N+](=O)[O-])cc1)NCCS(=O)(=O)N1CCN(c2ccccc2)CC1`, the fluorescence ratio to DMSO was 107%. For the molecule `C=Cn1cc[n+](CC(=O)c2ccc(OC)c(OC)c2)c1`, the fluorescence ratio to DMSO is 97%.

With `Cc1ccc2c(C)c(C(=O)N(C)Cc3ccncn3)oc2c1C`, the fluorescence ratio to DMSO was 96%. Under `COc1cc(NS(=O)(=O)c2ccc(NC(=O)c3ccc(S(=O)(=O)N4CCCCC4)cc3)cc2)ncn1` stands 102%; under `Cc1ccc(SCCC(=O)NCc2ccccn2)cc1`, 98%.

Values taken from PubChem BioAssay AID602162 (NMMLSC, 2011).
